From PubChem BioAssay (NCATS)
Records with an inconclusive call do not appear. Calls of active or inactive are those of the source. Unless noted, calls come from the whole dose curve; as a rule, active = well fitted curve in either direction with a large enough effect (not every such curve was filed as active); inconclusive = small, poorly fitted or top-dose-only effect, or another doubt; inactive = flat fitted curve, though single readings scatter.

Assays:
[1] = biological target: Lysosomal acid glucosylceramidase (Homo sapiens) (UniProt P04062); test: Glucocerebrosidase-p2 (AID 348; in the data active = potency below about 10 µM; note: potency is the fitted concentration of half-maximal effect); details: purified GBA, blue fluorogenic substrate, 40 min
Summary of the method: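 Normal human glucocerebrosidase (0.2 nM) with blue fluorogenic substrate (80 uM final) in citrate/phosphate pH 5.9 with 10mM sodium taurocholate, 0.01% tween-20; 40 min RT, NaOH/glycine stop; fluorescence Ex 365/Em 440; AC50 from a titration from 0.6 nM upwards.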

[2] = AP1 Signaling Pathway (AID 357); details: ME-180 AP-1-bla reporter, EGF-induced, beta-lactamase ratio, 5 h; at 7.69 µM (top of the series) unless noted;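 note: ME-180 reporter cells stimulated with EGF at its EC50 level; % is set by controls: 0 for no effect and ±100 for the full control effect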
Summary of the method: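 Cells are seeded overnight, exposed to compound titrations and an EC50 level of EGF for 5 hours at 37 °C, then loaded with CCF4 dye for 2.5 hours. Beta-lactamase activity under the AP-1 element is read as a blue/green ratio.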

[3] = biological target: Cytochrome P450 1A2 (Homo sapiens) (UniProt P05177); test: p450-cyp1a2 (AID 410; calls by dose curve; note: potency is the fitted concentration of half-maximal effect;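 for activity change, negative = inhibition: -100% = full effect of reference inhibitor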); details: recombinant CYP1A2, luciferin-ME demethylation, luminescence; series mostly up to 57 µM
Summary of the method: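 O-Demethylation of luciferin 6' methyl ether by human CYP1A2 is monitored as luciferase luminescence. Substrate sits at Km (100uM); enzyme is 20nM. Values are scaled to 57 uM furafylline as maximal inhibition.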

[4] = Stat Signaling Pathway (AID 446); details: ME-180 SIE beta-lactamase reporter, IL-6 stimulated, 5 h; at 7.69 µM (top of the series) unless noted;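 note: ME-180 cervical cancer cells given 40 pM IL-6 alongside compound; SIE-controlled beta-lactamase reporter measured as 460/530 nm FRET emission ratio; % is set by controls: 0 for no effect and ±100 for the full control effect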
Summary of the method: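 Emission at 460 and 530 nm (excitation 405 nm) reports SIE-controlled beta-lactamase in ME-180 cells. Cells received compound with 40 pM IL-6 for 5 hrs at 37 C; data scaled between 300 pM IL-6 and 125 nM JAK-inhibitor controls.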

[5] = biological target: Glucocorticoid receptor (Homo sapiens) (UniProt P04150); test: GR-EFC Redistribution (AID 451; calls by dose curve; note: potency is the fitted concentration of half-maximal effect); details: CHO-K1 GR-EFC translocation, beta-gal luminescence, 2 h
Summary of the method: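 Translocation of GR-ED fusion to nuclear EA restores b-gal, read by luminescence after 1 h room-temperature detection. Engineered CHO-K1 biosensor cells, 1,000/well, exposed 2 h at 37 C to titrations up to 46 uM final.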

[6] = biological target: Mitogen-activated protein kinase 10 (Mus musculus) (UniProt Q61831); test: JNK3 AlphaScreen Assay (AID 530); details: JNK3 lysate, c-Jun phosphorylation; series mostly up to 57.1 µM;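 note: kinase came from lysate of stimulated human HepG2 cells; signal reports phosphorylation of biotinylated GST-cJun 1-79 at Ser73 with 10 µM ATP; % is set by controls: 0 for no effect and ±100 for the full control effect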
Summary of the method: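 qHTS titrations with 15 min compound pre-incubation before adding ATP (10 uM final). Read-out: AlphaScreen of Ser73-phosphorylated biotin-GST-cJun using HepG2 lysate JNK3 activated by IL-1β and TNFα.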

[7] = biological target: 3',5'-cyclic-AMP phosphodiesterase 4B (Homo sapiens) (UniProt Q07343); test: qHTS Assay for Inhibitors of PDE-IV (AID 607; active = well fitted activation curve with a large enough effect in the main read-out, with a control signal flat, not every such curve was filed as active; note: % of control where 0% means no effect); details: HEK293 ACTOne CNG channel cells, membrane potential fluorescence; series mostly up to 22.9 µM
Summary of the method: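 The readout is membrane depolarisation from a cAMP-sensing CNG channel, detected with a potential dye at ex 535/em 590. Cells were HEK293-derived (endogenous PDE-IV) at 1000 cells/well, titrated up to 22.9 uM final.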

[8] = biological target: Cytochrome P450 3A4 (Homo sapiens) (UniProt P08684); test: qHTS Assay for Inhibitors and Substrates of Cytochrome P450 3A4 (AID 884; active = well fitted curve in the direction sought with a large enough effect; an effect the other way counts as inactive or inconclusive; note: nearly all actives have a fitted effect of over 50% in size; note: potency is the fitted concentration of half-maximal effect); details: recombinant CYP3A4, Luciferin-PPXE luminescence; series mostly up to 57.1 µM
Summary of the method: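 Luminescent readout of luciferin produced by CYP3A4 (20 nM) dealkylation of Luciferin-PPXE, 25 uM (its KM). NADPH-driven reaction ran 60 min at RT after 10 min compound preincubation; data scaled to 57 uM ketoconazole as 100% inhibition.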

[9] = biological target: Cytochrome P450 3A4 (Homo sapiens) (UniProt P08684); test: qHTS Assay for Activators of Cytochrome P450 3A4 (AID 885; active = well fitted curve in the direction sought with a large enough effect; an effect the other way counts as inactive or inconclusive; note: nearly all actives have a fitted effect of over 65% in size; note: potency is the fitted concentration of half-maximal effect); details: recombinant CYP3A4, Luciferin-PPXE luminescence, 60 min; series mostly up to 57.1 µM
Summary of the method: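 Activators are scored by enhanced luminescence from CYP3A4 conversion of luciferin-PPXE (25uM, equal to KM) to luciferin, after 60 min at RT with an NADPH-regenerating system.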

[10] = qHTS Assay for Identification of Small Molecule Agonists for Hypoxia Response Element Signaling Pathway (AID 914; active = well fitted activation curve with a large enough effect in the signal ratio, with a control signal flat, not every such curve was filed as active; the % refers to the signal ratio; note: % of control where 0% means no effect); details: ME-180 (cervical carcinoma) HRE-bla reporter, beta-lactamase ratio, CoCl2, 17 h; activation: stronger effect = higher value
Summary of the method: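 Cells were plated overnight, pin-dosed with compound in a titration series, co-stimulated with EC50 CoCl2 and incubated 17 hours at 37 degrees Celsius. CCF4 substrate was then loaded, and AC50 values came from the 460nm/530nm ratio.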

[11] = qHTS Assay for Lipid Storage Modulators (AID 1519; calls by dose curve); details: Drosophila S3 cells, BODIPY lipid droplet/cell ratio, laser cytometry, cells loaded with oleic acid; for activity change, negative = inhibition: at 57.5 µM (top of the series)
Summary of the method: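 Cells seeded at 5,000 per well were treated with compounds over a concentration series and loaded with oleic acid (400 uM, as added). Lipid droplet fluorescence (488 nm excitation, 500-530 nm channel) was read by laser-scanning cytometry and normalized to 20 uM Triacsin C.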

[12] = Primary qHTS for small molecule stabilizers of the endoplasmic reticulum resident proteome: Secreted ER Calcium Modulated Protein (SERCaMP) assay (AID 1508630; active = well fitted curve in the direction sought with a large enough effect; an effect the other way counts as inactive or inconclusive; note: % is set by controls: 0 for no effect and ±100 for the full control effect); details: SH-SY5Y GLuc-SERCaMP (Gaussia luciferase released on ER calcium loss) secretion, thapsigargin, luminescence; series mostly up to 38.4 µM
Summary of the method: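 The SH-SY5Y reporter protocol was run at 3 concentrations up to 38.3 uM (primary) or 11 concentrations (follow-up): 16 h compound, 100 nM thapsigargin for 4 h, then extracellular luciferase luminescence.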

[13] = biological target: Cytochrome P450 2D6 (Homo sapiens) (UniProt P10635); test: qHTS Assay for Inhibitors and Substrates of Cytochrome P450 2D6 (AID 891; active = well fitted curve in the direction sought with a large enough effect; an effect the other way counts as inactive or inconclusive; note: potency is the fitted concentration of half-maximal effect; nearly all actives have a fitted effect of over 60% in size); details: recombinant CYP2D6, luciferin-ME EGE luminescence; series mostly up to 57.1 µM
Summary of the method: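 Luminescent read-out of luciferin formed by 5 nM human CYP2D6 demethylating 30 uM Luciferin-ME EGE (Km level) over 60 min at room temperature after NADPH regeneration addition. Data normalized to full inhibition by 1.43 uM quinidine.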

[14] = biological target: Cytochrome P450 2C19 (Homo sapiens) (UniProt P33261); test: qHTS Assay for Inhibitors and Substrates of Cytochrome P450 2C19 (AID 899; active = well fitted curve in the direction sought with a large enough effect; an effect the other way counts as inactive or inconclusive; note: potency is the fitted concentration of half-maximal effect; nearly all actives have a fitted effect of over 60% in size); details: recombinant CYP2C19, luciferin-H EGE luminescence; series mostly up to 57.1 µM
Summary of the method: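 5nM enzyme + 10uM Luciferin-H EGE (=KM), 50mM KPO4; cpd pin-transferred, 10 min 37C; NADPH regen, 60 min 37C; stopped w/ luciferin detection reagent, 20 min; luminescence. Normalized to 57uM ketoconazole (AC100).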

[15] = measured here: cell count channel max response
[16] = measured here: lipid channel max response

Chain of Cytochrome P450 2D6 (Homo sapiens) (P10635 whole entry, looked up): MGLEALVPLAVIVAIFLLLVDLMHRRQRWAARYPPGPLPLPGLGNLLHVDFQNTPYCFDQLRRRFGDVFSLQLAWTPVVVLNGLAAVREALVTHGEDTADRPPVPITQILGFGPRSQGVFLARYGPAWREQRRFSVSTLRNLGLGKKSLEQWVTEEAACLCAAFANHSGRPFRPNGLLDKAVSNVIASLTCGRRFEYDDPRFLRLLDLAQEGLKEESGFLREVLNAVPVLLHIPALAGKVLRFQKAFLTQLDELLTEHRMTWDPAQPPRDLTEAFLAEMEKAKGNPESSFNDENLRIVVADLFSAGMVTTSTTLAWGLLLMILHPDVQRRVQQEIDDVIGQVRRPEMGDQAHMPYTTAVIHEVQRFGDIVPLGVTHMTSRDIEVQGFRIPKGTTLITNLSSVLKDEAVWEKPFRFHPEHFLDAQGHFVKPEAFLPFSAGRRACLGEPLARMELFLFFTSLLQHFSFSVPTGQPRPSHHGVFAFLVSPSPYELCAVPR
Chain of Cytochrome P450 3A4 (Homo sapiens) (P08684 whole entry, looked up): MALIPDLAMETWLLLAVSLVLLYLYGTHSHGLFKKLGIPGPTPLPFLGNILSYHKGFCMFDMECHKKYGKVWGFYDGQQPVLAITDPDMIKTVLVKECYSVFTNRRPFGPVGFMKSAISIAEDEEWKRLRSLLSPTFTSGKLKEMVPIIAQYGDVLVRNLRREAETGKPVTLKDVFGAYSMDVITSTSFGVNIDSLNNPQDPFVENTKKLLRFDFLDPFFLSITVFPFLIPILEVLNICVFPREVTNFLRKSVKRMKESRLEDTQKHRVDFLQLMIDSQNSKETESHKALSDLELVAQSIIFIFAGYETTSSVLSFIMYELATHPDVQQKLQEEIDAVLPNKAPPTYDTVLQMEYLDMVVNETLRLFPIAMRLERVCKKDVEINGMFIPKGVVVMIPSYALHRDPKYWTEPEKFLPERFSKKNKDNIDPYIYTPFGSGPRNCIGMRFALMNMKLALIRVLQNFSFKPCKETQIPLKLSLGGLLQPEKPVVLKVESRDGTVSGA
Chain of Lysosomal acid glucosylceramidase (Homo sapiens) (P04062 whole entry, looked up): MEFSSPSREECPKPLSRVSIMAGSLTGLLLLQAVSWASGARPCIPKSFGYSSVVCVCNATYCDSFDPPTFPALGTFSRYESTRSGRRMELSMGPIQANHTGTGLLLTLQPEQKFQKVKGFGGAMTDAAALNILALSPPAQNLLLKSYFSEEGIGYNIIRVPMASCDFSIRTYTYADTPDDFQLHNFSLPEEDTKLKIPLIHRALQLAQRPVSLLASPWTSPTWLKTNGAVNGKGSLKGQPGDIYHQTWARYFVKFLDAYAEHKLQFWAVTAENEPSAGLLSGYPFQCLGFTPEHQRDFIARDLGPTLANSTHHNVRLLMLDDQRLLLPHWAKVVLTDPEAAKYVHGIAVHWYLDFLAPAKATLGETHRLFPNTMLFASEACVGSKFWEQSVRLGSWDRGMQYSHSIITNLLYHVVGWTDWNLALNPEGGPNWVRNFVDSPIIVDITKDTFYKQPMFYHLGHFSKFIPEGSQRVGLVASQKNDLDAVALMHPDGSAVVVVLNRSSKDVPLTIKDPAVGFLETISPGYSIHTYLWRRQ
Chain of Glucocorticoid receptor (Homo sapiens) (P04150 whole entry, looked up, the tested form may be a part): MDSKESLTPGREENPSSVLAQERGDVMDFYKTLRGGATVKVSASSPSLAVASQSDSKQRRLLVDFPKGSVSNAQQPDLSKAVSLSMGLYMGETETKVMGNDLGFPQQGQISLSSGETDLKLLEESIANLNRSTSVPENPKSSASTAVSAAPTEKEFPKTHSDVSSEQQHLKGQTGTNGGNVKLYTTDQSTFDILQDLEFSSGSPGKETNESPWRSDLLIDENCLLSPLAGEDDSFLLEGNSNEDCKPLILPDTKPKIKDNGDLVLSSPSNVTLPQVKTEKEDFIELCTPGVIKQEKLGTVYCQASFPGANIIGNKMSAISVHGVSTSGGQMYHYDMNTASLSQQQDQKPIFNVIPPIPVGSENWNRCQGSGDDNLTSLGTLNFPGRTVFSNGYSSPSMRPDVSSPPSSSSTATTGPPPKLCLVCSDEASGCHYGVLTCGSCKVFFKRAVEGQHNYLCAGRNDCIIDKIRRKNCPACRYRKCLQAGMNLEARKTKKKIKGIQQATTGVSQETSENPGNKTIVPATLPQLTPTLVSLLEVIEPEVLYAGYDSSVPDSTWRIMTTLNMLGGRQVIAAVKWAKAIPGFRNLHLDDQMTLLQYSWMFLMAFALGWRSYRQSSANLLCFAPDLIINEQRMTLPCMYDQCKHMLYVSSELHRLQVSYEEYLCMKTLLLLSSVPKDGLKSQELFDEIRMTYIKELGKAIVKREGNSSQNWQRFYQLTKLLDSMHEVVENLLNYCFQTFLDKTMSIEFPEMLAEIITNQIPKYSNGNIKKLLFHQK
Chain of Cytochrome P450 1A2 (Homo sapiens) (P05177 whole entry, looked up): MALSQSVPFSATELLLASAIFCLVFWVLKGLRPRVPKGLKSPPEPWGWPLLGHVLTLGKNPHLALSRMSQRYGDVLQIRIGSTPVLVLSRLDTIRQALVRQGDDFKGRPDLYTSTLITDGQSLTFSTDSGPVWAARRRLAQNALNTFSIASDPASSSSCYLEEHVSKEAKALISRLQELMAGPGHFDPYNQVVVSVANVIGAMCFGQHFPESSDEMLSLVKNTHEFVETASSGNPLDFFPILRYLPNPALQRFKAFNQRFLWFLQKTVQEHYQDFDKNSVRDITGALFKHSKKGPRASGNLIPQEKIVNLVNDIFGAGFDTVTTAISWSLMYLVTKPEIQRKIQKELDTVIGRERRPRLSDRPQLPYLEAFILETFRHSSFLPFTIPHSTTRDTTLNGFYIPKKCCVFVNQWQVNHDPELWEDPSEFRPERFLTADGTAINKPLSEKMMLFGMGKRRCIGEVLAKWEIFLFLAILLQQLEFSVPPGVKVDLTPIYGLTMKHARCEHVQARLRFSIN
Chain of 3',5'-cyclic-AMP phosphodiesterase 4B (Homo sapiens) (Q07343 whole entry, looked up): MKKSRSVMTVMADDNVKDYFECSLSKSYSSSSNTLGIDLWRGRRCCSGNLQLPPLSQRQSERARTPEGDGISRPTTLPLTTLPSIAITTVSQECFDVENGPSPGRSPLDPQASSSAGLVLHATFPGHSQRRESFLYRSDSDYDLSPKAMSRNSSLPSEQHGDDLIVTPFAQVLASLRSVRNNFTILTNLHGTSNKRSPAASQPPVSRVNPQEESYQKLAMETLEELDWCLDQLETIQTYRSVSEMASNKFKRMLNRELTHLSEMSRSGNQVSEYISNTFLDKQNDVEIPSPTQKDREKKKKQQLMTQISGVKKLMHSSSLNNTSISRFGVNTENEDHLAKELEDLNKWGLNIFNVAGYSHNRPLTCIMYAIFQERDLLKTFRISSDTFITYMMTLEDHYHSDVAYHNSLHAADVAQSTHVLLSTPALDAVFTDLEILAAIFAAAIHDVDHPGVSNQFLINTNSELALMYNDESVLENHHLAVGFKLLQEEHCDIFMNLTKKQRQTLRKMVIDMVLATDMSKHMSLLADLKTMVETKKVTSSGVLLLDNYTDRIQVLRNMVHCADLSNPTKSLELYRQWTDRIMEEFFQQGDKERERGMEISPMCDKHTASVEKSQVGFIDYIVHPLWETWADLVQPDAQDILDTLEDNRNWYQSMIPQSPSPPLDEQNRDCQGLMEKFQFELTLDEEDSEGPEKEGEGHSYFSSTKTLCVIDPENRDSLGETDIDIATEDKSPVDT
Chain of Cytochrome P450 2C19 (Homo sapiens) (P33261 whole entry, looked up): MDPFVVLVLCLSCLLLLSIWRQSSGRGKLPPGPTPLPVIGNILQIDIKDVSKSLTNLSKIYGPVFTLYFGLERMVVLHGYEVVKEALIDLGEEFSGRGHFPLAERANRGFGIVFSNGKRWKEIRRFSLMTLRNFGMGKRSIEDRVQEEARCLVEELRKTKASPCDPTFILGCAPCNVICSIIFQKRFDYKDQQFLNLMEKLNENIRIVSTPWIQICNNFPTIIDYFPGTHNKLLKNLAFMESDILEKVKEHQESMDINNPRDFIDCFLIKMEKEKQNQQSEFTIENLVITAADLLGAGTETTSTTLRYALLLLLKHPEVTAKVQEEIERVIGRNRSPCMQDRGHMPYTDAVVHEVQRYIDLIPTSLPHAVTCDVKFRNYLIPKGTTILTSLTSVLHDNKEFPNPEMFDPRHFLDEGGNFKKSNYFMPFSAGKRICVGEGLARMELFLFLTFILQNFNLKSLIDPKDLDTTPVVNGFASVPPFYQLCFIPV

Row | Structure (SMILES) | Potency [1] | activity change, negative = inhibition [2] | Potency [3] | activity, negative = inhibition [4] | Potency [5] | Potency [6] | Potency [7] | Potency [8] | Potency [9] | activation [10] | activity change, negative = inhibition [11] | max response [11, 15] [%] | max response [11, 16] [%] | outcome [12] | Potency [13] | Potency [14]
1 | N#Cc1ccc(CN2CC[C@@]3(CCCN(C(=O)c4cc(C(F)(F)F)cc(C(F)(F)F)c4)C3)C2)cc1 | > 11.4 µM (inactive) | 17.7% (inactive) | 25.1 µM (active) | -2.46% (inactive) | > 46 µM (inactive) | inactive | inactive | 5.01 µM (active) | inactive | 13.6% (inactive) | 2.06% (inactive) | -0.217 | 4.67 | inactive |  | 
2 | COc1ccc(NC(=O)N2CCCC3(CCN(S(=O)(=O)c4ccccc4)CC3)C2)cc1 | > 11.4 µM (inactive) | -4.9% (inactive) | inactive | -19% (inactive) | > 46 µM (inactive) | inactive | inactive | 7.94 µM (active) | inactive |  | 2.57% (inactive) | 6.07 | 10.9 | inactive |  | 
3 | O=C(c1ccco1)N1CCC2(CCN(Cc3ccccc3)CC2)CC1 | > 11.4 µM (inactive) | -4.92% (inactive) | inactive | -6.84% (inactive) | > 46 µM (inactive) | inactive | inactive | inactive |  |  | -0.6% (inactive) | -0.833 | 1.54 | inactive | 3.98 µM (active) | 
4 | COc1ccccc1CN1CCCC2(CCN(C(=O)c3c(C)noc3C)CC2)C1 | > 11.4 µM (inactive) | -9.04% (inactive) | inactive | -7.32% (inactive) | > 46 µM (inactive) | inactive | inactive |  | inactive |  | 1.7% (inactive) | 14.6 | 17.9 | inactive |  | 
5 | COc1ccc(C(=O)N2CCC3(CC2)CCN(C(c2ccccc2)c2ccccc2)CC3)cc1 | > 11.4 µM (inactive) | 4.01% (inactive) | inactive | -17.5% (inactive) | > 46 µM (inactive) | inactive | inactive | inactive | 3.16 µM (active) |  | 2.48% (inactive) | 13.4 | 21.1 | inactive |  | 
6 | CC(C)CN1CCC2(CC1)CCN(C(=O)c1ccncc1)CC2 | > 11.4 µM (inactive) | -3.14% (inactive) | inactive | -5.7% (inactive) | > 46 µM (inactive) | inactive | inactive |  | inactive |  | 0.393% (inactive) | 14.2 | 14.7 | inactive | 3.98 µM (active) | 
7 | O=C(c1cc(C(F)(F)F)cc(C(F)(F)F)c1)N1CCC[C@@]2(CCN(c3ccccc3)C2)C1 | > 11.4 µM (inactive) | 0.763% (inactive) | inactive | 2.5% (inactive) | > 46 µM (inactive) | inactive | inactive |  | inactive |  | -3.81% (inactive) | 10.6 | 10.6 | inactive |  | 
8 | O=C(c1cnccn1)N1CCC2(CC1)CN(C(c1ccccc1)c1ccccc1)C2 | > 11.4 µM (inactive) | -2% (inactive) | 25.1 µM (active) | -4.86% (inactive) | > 46 µM (inactive) | inactive | inactive | inactive | 12.6 µM (active) |  | 1.71% (inactive) | 6.7 | 10.5 | inactive | 6.31 µM (active) | 
9 | COCC(=O)N1CCC2(CCCN(c3ccncc3)C2)CC1 | > 11.4 µM (inactive) | 3.93% (inactive) | inactive | -8.03% (inactive) | > 46 µM (inactive) | inactive | inactive |  | inactive |  | 3.88% (inactive) | -7.49 | 0.42 | inactive |  | 
10 | c1ccc(C(c2ccccc2)N2CCCC3(CCNCC3)C2)cc1 | > 11.4 µM (inactive) | -3.1% (inactive) | 7.94 µM (active) | 4.89% (inactive) | > 46 µM (inactive) | inactive | inactive | 1.26 µM (active) | inactive | 19.3% (inactive) | -1.73% (inactive) | -12.4 | -10.8 | inactive |  | 
11 | O=C(c1cccc(F)c1)N1CCC2(CC1)CN(Cc1ccccc1)C2 | > 11.4 µM (inactive) | 0.919% (inactive) | inactive | 0.079% (inactive) | > 46 µM (inactive) | inactive | inactive |  |  |  | -1.4% (inactive) | -5.75 | -4.23 | inactive | 5.01 µM (active) | 
12 | O=S(=O)(c1ccccc1)N1CCC2(CCCN(c3ccccn3)C2)CC1 | > 11.4 µM (inactive) | -6.83% (inactive) | 7.94 µM (active) | -6.34% (inactive) | > 46 µM (inactive) | inactive | inactive |  |  | -11.6% (inactive) | 5.71% (inactive) | 17.9 | 25.4 | inactive |  | 0.158 µM (active)
13 | N#Cc1cccc(NC(=O)N2CC3(CCN(C(=O)c4cc(C(F)(F)F)cc(C(F)(F)F)c4)CC3)C2)c1 | > 11.4 µM (inactive) | -13.9% (inactive) | 12.6 µM (active) | -7.2% (inactive) | > 46 µM (inactive) | inactive | inactive |  | inactive |  | -0.946% (inactive) | 14 | 14.4 | inactive |  | 0.631 µM (active)
